High-throughput results from PubChem BioAssay.
Rows were chosen to be rich in hits. Some 2% of all compounds tested hit in one or more screens of this group.
CCHFV vOTU inh = blocks the CCHF virus ovarian tumor domain protease; CCHFV vOTU protease, Pep-AMC fluorescence; inhibition, % at 11.5 µM; 370,000 tested, 0.55% active; AID 651958; in the data active means inhibition above about 30%
Yp Topo-I inh = blocks Yersinia pestis topoisomerase I activity; Y. pestis Topo-I cleavage product accumulation, plate reader; activity, % at 10 µM; 360,000 tested, 0.064% active; in the data active means activity above about 50%, passing the limit was not always enough
BJeLR lethal = kills HRASV12-expressing BJeLR cells; BJeLR (HRASV12) viability, CellTiter-Glo ATP luminescence, 48 h; inhibition, % (no concentration beside the values); 300,000 tested, 0.17% active; AID 1554; in the data active means inhibition above about 50%
PrP 5UTR inh = inhibition of PrP 5' UTR reporter expression; cell-based PrP 5' UTR mRNA reporter, plate reader; inhibition, % (no concentration beside the values); 340,000 tested, 0.35% active; AID 488862; in the data active means inhibition above about 52%
PrPC TRFRET = inhibitors of human cell surface prion protein PrPC; TR-FRET read-out; P04156; AID 720596; 370,000 tested, 0.43% active; inhibition, % at 13.8 µM; in the data active means inhibition above about 24%
PfHsp40 rescue = compounds rescuing yeast from Plasmodium falciparum HSP40 toxicity; S. cerevisiae expressing PfHsp40, growth rescue, ATP luminescence; growth rescue, % at 12.5 µM; 340,000 tested, 0.68% active; in the data active means growth rescue above about 28%, passing the limit was not always enough;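 further: yeast W303a lacking pdr1 and pdr3 grown in galactose medium; growth measured after three days at 30 °C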
A number is an active result; – = inactive; · = not tested or not shown.

SMILES	CCHFV vOTU inh	Yp Topo-I inh	BJeLR lethal	PrP 5UTR inh	PrPC TRFRET	PfHsp40 rescue
Cc1cc(C)nc(SCc2cc(=O)c(OC(=O)c3ccco3)co2)n1	–	–	–	–	–	–
O=C(N/N=C/c1ccc(-c2cccc([N+](=O)[O-])c2)o1)c1ccc([N+](=O)[O-])cc1	–	–	–	–	–	146
O=C(Cc1ccccc1)NC1(O)C(=O)c2ccccc2C1=O	–	–	–	–	–	–
CCOC(=O)[C@@]12CCCC=C1N(CCc1ccc(Cl)cc1)C(=O)[C@H]2CC(=O)N1CCOCC1	–	·	·	·	–	·
COc1cccc(NC(=O)n2ncc3c(C)cccc32)c1	–	–	53.9	–	–	–
Cc1cc(-c2n[nH]c(=S)n2N=Cc2c3ccccc3cc3ccccc23)n[nH]1	–	·	·	·	–	·
COc1ccc(-n2ncc3c(N4CCC(C)CC4)ncnc32)cc1	–	–	–	–	–	–
CCn1c(COc2ccc(C)cc2)nnc1SCC(=O)Nc1ccccc1-c1ccccc1	–	·	·	·	–	·
O=C(Cc1ccc([N+](=O)[O-])cc1)N/N=C/c1ccc([N+](=O)[O-])o1	–	–	55	–	–	–
Cc1cc(C)c(C)c(S(=O)(=O)NCc2cccnc2)c1C	–	–	–	–	–	–
CCN1CCc2c(sc(NC(=O)c3cc4ccccc4cc3OC)c2C(N)=O)C1	–	–	60	–	–	–
O=C(c1ccc(F)cc1)C1CCN(CCCn2c(=O)[nH]c3ccccc32)CC1	–	·	·	·	–	·
Cn1c(-c2c(N)n(C3CCCC3)c3nc4ccccc4nc23)nc2ccccc21	–	–	–	–	–	490
CCN(CC)c1ccc(S(=O)(=O)N2CCOCC2)cc1NC(=O)CSc1nncn1C	34.6	–	·	–	–	–
c1ccc2sc(-c3csc4c3CCNC4)nc2c1	·	·	·	·	–	·
CCCOc1ccc2ccccc2c1/C=C1\SC(=O)NC1=O	–	–	–	–	–	504.5
N#Cc1ccc(C(=O)Oc2coc(CSc3ncccn3)cc2=O)cc1	·	·	·	·	–	·
C=CC(=O)NC1CCCCN(C)C1=O (stereo not drawn)	–	·	·	·	–	·
Cc1ccc(C(=O)C2CCN(CC(=O)N3CCCC3)CC2)cc1	–	·	·	·	–	·
CC1CCc2c(C(=O)Nc3ccccn3)csc2C1 (stereo not drawn)	–	–	–	–	–	264.8
CCOC(=O)[C@@H]1[C@H]2COc3ccccc3[C@H]2N2C(=O)N(c3ccc(C(F)(F)F)cc3)C(=O)[C@]12C	–	–	–	–	–	92
CCOc1cccc(-c2nnc3n2N=C(c2ccc(OC)cc2)CS3)c1	–	·	·	·	–	·
CCOC(=O)c1ccc(NC(=O)Cn2ncc(Cl)c(Cl)c2=O)cc1	–	–	–	–	–	34
Cc1noc(C)c1COC(=O)CCCOc1ccc(Cl)cc1Cl	–	61	–	–	–	–
CC(=O)Nc1cccc(-c2cc(-c3c(Cl)cccc3Cl)no2)c1	–	–	–	–	–	357
SMILES	CCHFV vOTU inh	Yp Topo-I inh	BJeLR lethal	PrP 5UTR inh	PrPC TRFRET	PfHsp40 rescue
COC(OC)c1ccnc(-c2ccc(OC(C)=O)cc2)n1	–	–	–	–	–	52
CC(Oc1ccc(Br)cc1)C(=O)Nc1nnc(C2CC2)s1 (stereo not drawn)	–	–	–	–	–	–
Cc1cc2cc(CNC(=O)COc3ccccc3)ccc2n1C	–	–	–	–	–	–
Cc1ccccc1Nc1nc(N)nc(CCl)n1	–	–	67	–	–	–
CCC(C)(C)c1ccc(Oc2cccc(C(=O)O)c2)cc1	–	–	–	–	–	–
Fc1ccc(-c2nc(-c3cccs3)[nH]c2-c2ccc(F)cc2)cc1	–	–	–	–	–	129
Cc1ccc(S(=O)(=O)NCC2CCN(C(=O)C(=O)c3cccs3)CC2)cc1	–	·	·	·	–	·
COc1ccc(-c2cc(C(=O)NNC(=S)NC(=O)c3c(-c4ccccc4)noc3C)[nH]n2)cc1	–	–	–	–	–	287
COc1ccc2c(c1)[C@H]1[C@H](CO2)[C@H](c2ccccc2)[C@]2(C)C(=O)Nc3ccc(Cl)cc3C(=O)N12	–	–	·	–	–	268
COc1ccc(C(=O)Nc2cc(Cl)c(Br)cc2C(=O)O)cc1	·	·	·	·	–	·
CCC(C(=O)OC)n1cnc2scc(-c3ccc(C)c(C)c3)c2c1=O (stereo not drawn)	–	–	–	–	–	166.4
COC(=O)C1=NNC2(c3ccc(Cl)cc3)C(=O)N(c3ccc(Cl)cc3)C(=O)C12 (stereo not drawn)	–	–	–	–	–	45
C=CCC1(O)C(=O)Nc2ccccc21 (stereo not drawn)	–	–	–	–	–	55
COc1ccc(OC)c(CN2C(=O)CCCC2(C)c2nnnn2C2CCCC2)c1 (stereo not drawn)	–	·	·	·	–	·
CC(=NNC(=S)Nc1cccc(C)c1)c1ccccn1	–	–	·	–	–	116.5
COc1ccc2c(c1)[C@H]1[C@H](CO2)[C@H](c2ccccc2)[C@]2(C)C(=O)Nc3ccc(C)cc3C(=O)N12	–	–	·	–	–	–
C[C@]12CC[C@H]3C(CCC4(O)CC(O)CC[C@]34C=O)C1=CC[C@H]2c1ccc(=O)oc1 (stereo partly drawn)	–	–	–	·	–	–
CCC(OC(=O)c1cc2sccc2n1C)C(=O)NCC1CCCO1 (stereo not drawn)	–	–	·	–	–	–
S=C(NC1CCCC1)N1CCN(c2cccc(Cl)c2)CC1	–	–	–	–	–	46.5
Cc1onc(C(=O)N2CCN(C(c3ccccc3)c3ccccc3)CC2)c1Br	·	·	·	·	–	·
CCCC(C)Sc1nc2c([nH]1)c(=S)n(C)c(=O)n2C (stereo not drawn)	–	–	·	–	–	38
Oc1c(Br)cc(-c2ccccc2)cc1Br	–	–	·	–	–	580
O=C(c1ccc(S(=O)(=O)N2CCCCCC2)cc1)N1CCC(CN2C(=O)c3cccc4cccc(c34)C2=O)CC1	–	–	–	–	–	44
COC(=O)C[C@](O)(CCCC(C)(C)O)C(=O)O[C@@H]1C(OC)=C[C@]23CCCN2CCc2cc4c(cc2[C@H]13)OCO4	·	·	92.0	·	·	·
C[C@]12C=CC(=O)C=C1CC[C@@H]1[C@@H]2CC[C@]2(C)C(=O)CC[C@@H]12	–	–	·	–	–	48
SMILES	CCHFV vOTU inh	Yp Topo-I inh	BJeLR lethal	PrP 5UTR inh	PrPC TRFRET	PfHsp40 rescue
C[C@@]12C(=O)Nc3ccc(Br)cc3C(=O)N1[C@H]1c3ccccc3OC[C@@H]1[C@@H]2c1ccccc1	·	–	·	–	·	128
CCCSc1ccc([C@@H]2[C@@H]3C(=O)N(C)C(=O)[C@@H]3[C@]3(C(=O)OC)CCCN23)cc1OC	·	–	·	–	·	63
Cc1ccc2c(c1)NC(=O)[C@@]1(C)[C@@H](c3ccccc3)[C@H]3COc4ccccc4[C@@H]3N1C2=O	–	–	·	–	–	–
O=C(Oc1cc2oc(=O)cc(-c3ccccc3)c2cc1Cl)C1CCCCC1	–	–	–	–	–	68
NC(=S)N/N=C/c1coc2ccc(Br)cc2c1=O	–	–	–	–	–	38
CCN(C(=O)[C@@H](C1CC1)[C@@H](O)c1ccc(Cl)cc1)c1ccccc1	–	·	·	·	–	·
